Screens deposited in PubChem BioAssay by National Center for Advancing Translational Sciences (NCATS).
Shiga toxin inh: A qHTS for Small Molecule Inhibitors of Shiga Toxin. inhibition, % at 38.7 µM. Vero cells, Shiga toxin protein synthesis inhibition reporter. actives 9.2% (n = 290,000). AID 2315, 2010; in the data active = inhibition mostly above about 28%, no sharp cut-off; inactive = mostly below about 43%; also: 0% is about no effect
Pf growth 48h: Primary qHTS for delayed death inhibitors of the malarial parasite plastid, 48 hour incubation; P. falciparum luciferase growth in erythrocytes, 48 h; Potency, µM (doses to about 28.7 µM), for the others: top-dose activity change, negative = inhibition, hits mostly inhibitors; actives 5.9% (n = 310,000); AID 504832, 2011; also: potency is read from the fitted curve at half-maximal effect; % is scaled to controls: 0 for no effect and ±100 for the full control effect
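Cell-based growth assay: transgenic P. falciparum expressing firefly luciferase, cultured in red cells within RPMI 1640 containing 0.5% w/v Albumax, 24 mM bicarbonate and gentamycin. A drop in luciferase activity indicates inhibition.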
Cycloheximide cs: Cycloheximide Counterscreen for Small Molecule Inhibitors of Shiga Toxin; max response, %; cell reporter, cycloheximide protein synthesis inhibition counterscreen; actives 12% (n = 300,000); in the data active = max response mostly above about 13%, no sharp cut-off; inactive = mostly below about 14%; also: read at 38.3 µM for the half of the compounds with a filed dose; 0% is about no effect
Pf growth 96h: Primary qHTS for delayed death inhibitors of the malarial parasite plastid, 96 hour incubation. P. falciparum luciferase reporter growth, 96 h. Potency, µM (series often up to 28.7 µM), for inactives: at the highest dose activity change, negative = inhibition, usual class: inhibitors. actives 6.9% (n = 320,000); also: potency is read from the fitted curve at half-maximal effect; % is scaled to controls: 0 for no effect and ±100 for the full control effect
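Cell-based qHTS: luciferase-tagged P. falciparum in erythrocytes (2% hematocrit, 0.05% parasitemia final) incubated with compounds for 96 hours, 37 C, 5% CO2; luciferase detection reagent then added and luminescence measured.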
Active calls of the source: *; ? = inconclusive; nt = not tested or not shown. Hits are enriched below; roughly 21% of the tested compounds scored in any of these assays. Unless noted, calls follow the shape of the dose curve; as a rule, active = well fitted inhibition curve with a large enough effect; inconclusive = small, poorly fitted or top-dose-only effect, or another doubt; inactive = no such curve, though single readings can be large or run the other way.

SMILES	Shiga toxin inh	Pf growth 48h	Cycloheximide cs	Pf growth 96h
CCOC(=O)c1ccc(N/C=C2\CCCCC2=O)cc1	48.4*	nt	25.0*	nt
COc1ccc(CCC2(C)NC(=O)N(C(C)C(=O)Nc3ccccc3F)C2=O)cc1 (stereo unspecified)	nt	-26.8%	nt	?
Cc1ccc(C(=O)N[C@H](C(=O)OCc2cc(=O)oc3cc(C)ccc23)C(C)C)cc1	-3.2	13.7%	1.4	39.8%
ONC(=Nc1cccc(C(F)(F)F)c1)c1cccnc1	-6.0	?	1.4	29.8%
Cc1ccccc1-n1nc(C)c2cc(C(=O)N3CCN(S(=O)(=O)c4ccc(F)cc4)CC3)sc21	-7.2	4.65µM*	8.6	nt
c1ccc(Cn2nnnc2C(c2cccnc2)N2CCN(c3ccccc3)CC2)cc1 (stereo unspecified)	-16.2	13.1µM*	11.9	nt
CCCN(CC(=O)Nc1ccc(F)c(F)c1F)C(=O)Cc1ccc(S(=O)(=O)N2CCOCC2)s1	nt	11.7µM*	nt	?
O=C(CSc1nnc(-c2ccco2)o1)c1ccccc1Cl	31.1	4.3%	16.8*	-11.9%
NC(=O)C(c1ccc(Br)cc1)c1ccc(C(=O)c2ccccc2)cc1 (stereo unspecified)	-6.6	-0.8%	23.2*	5.0%
CCOC(=O)N1CCN(CC(O)COc2cc(C)cc(C)c2)CC1 (stereo unspecified)	-11.2	1.2%	-6.8	1.9%
Cc1c(C)n(C)c2ccc(C(=O)N3CCN(c4ccccn4)CC3)cc12	22.4	10.4µM*	-4.1	6.8%
C=CCNC(=S)Nc1c(N)n(C)c(=O)n(C)c1=O	-0.9	1.0%	0.5	0.0%
COc1cc(/C=C/c2cccc[n+]2C)ccc1OCC(=O)Nc1ccccc1C	-6.6	?	-7.3	-21.0%
O=C(c1ccc(-c2ccccc2)c(F)c1)C1CCCN(CCCn2cccn2)C1 (stereo unspecified)	14.3	?	8.7	?
CCCc1cc(C(=O)Cc2nc3ccccc3s2)c(O)cc1O	24.2	?	11.7	?
NS(=O)(=O)c1c(Sc2ccccc2C(=O)O)ccc2ccccc12	nt	-5.3%	29.9*	-1.3%
CC(=O)c1ccc(NC(=O)C(C)Sc2nnc3ccccn23)cc1 (stereo unspecified)	nt	?	nt	9.28µM*
OCCC1CN(Cc2ccon2)CCN1Cc1ccccc1 (stereo unspecified)	-3.4	0.4%	-3.0	-0.4%
Cn1c(=O)c2ncn(CC(=O)Nc3cccc(-c4nc5ccccc5s4)c3)c2n(C)c1=O	118.0*	171.4%	53.5*	31.0%
C#CCSc1nnc(-c2ccc(OC)cc2)o1	45.7	nt	36.9*	158.1%
Nc1ccc(-c2cnc(-c3ccc(N)cc3)nc2)cc1	33.4	64.9%	50.8*	21.5%
CCOCCCn1c(=S)[nH]c2cc(C(=O)NCC(OC)OC)ccc2c1=O	-4.9	21.7%	3.2	?
Cc1c(-c2nc3ccccc3[nH]2)cnn1C	nt	98.4%	nt	79.5%
S=C(NCc1ccc(Cl)cc1)NCc1ccco1	26.8	-31.2%	10.8	?
O=C(/C=C/c1ccccc1)C1C(=O)c2ccccc2C1=O	42.0*	8.1%	33.2*	3.7%
SMILES	Shiga toxin inh	Pf growth 48h	Cycloheximide cs	Pf growth 96h
N#CC(c1ccc(Cl)cc1)c1ccc2c(C(F)(F)F)cc(C(F)(F)F)nc2n1 (stereo unspecified)	-5.4	nt	-1.8	2.62µM*
O=C(CN1CCN(CC(=O)Nc2ccccc2F)CC1)Nc1ccc2c(c1)OCCO2	-10.2	?	6.6	?
CC(=O)Nc1ccc(NC(=O)/C=C/c2ccc(Cl)cc2)cc1	25.6*	33.0%	29.9*	?
CN1C[C@@H]2C[C@@H](C3=Cc4cc(Cl)ccc4OC3)N3CCC[C@@]23C1=O	-9.7	-25.0%	-1.6	5.3%
CC(C)=CCN1CCN(Cc2cnc(N3CCOCC3)s2)CC1CCO (stereo unspecified)	97.8*	160.1%	57.7*	11.7µM*
Cc1cc(Cl)ccc1N(CC(=O)NCc1ccc2c(c1)OCO2)S(C)(=O)=O	-3.5	4.5%	-3.4	46.6%
CC(=O)c1ccc(N2CCCCC2)c(F)c1	-5.4	43.9%	15.8*	12.7%
O=C(CSc1ccc2c(c1)OCCO2)N1CCN(c2ccccc2)CC1	nt	18.9%	nt	12.1%
CC[C@@H](CCC=C(C)C)C(=O)N(Cc1ccccc1)c1ccccc1	nt	8.28µM*	nt	?
CC(C)C(=O)Nc1ccc2nn(-c3ccc(F)cc3)nc2c1	46.4*	287.8%	28.4*	51.2%
CCCCN(CC)CCCNC(=O)c1cc2c(-c3ccc(OC)c(OC)c3)nn(C)c2s1	11.8	2.62µM*	-2.8	?
CC(=O)c1csc(-c2ccccc2)n1	41.1*	4.6%	15.9*	15.5%
CCN(CC)S(=O)(=O)c1cccc(NC(=O)c2ccc(Br)cc2)c1	11.3	?	7.0	-24.5%
COc1cccc(/C=C2\SC(=S)N(CCCC(=O)N3CCCCC3CCO)C2=O)c1 (stereo unspecified)	1.1	?	0.8	3.7µM*
COc1ccccc1-n1c(SCC(=O)O)nc2c(sc(=S)n2-c2ccc(C)c(C)c2)c1=O	-15.9	-1.7%	-1.8	?
O=C(COC(=O)c1ccc(Br)cc1)NCCc1ccccc1	12.5	1.5%	-2.7	34.4%
CC(C)SC1=NC(C)(C)C=C(/C=C/c2c(Cl)cccc2Cl)N1	-15.1	nt	-3.7	3.29µM*
CN(C)c1ccc(/C=C/c2nc3ccccc3c(=O)n2-c2ccc(C(=O)O)cc2)cc1	-4.4	?	-1.6	?
Nc1nc(SCC(=O)c2cccs2)n[nH]1	17.6	0.7%	13.5	?
CN(Cc1ccccc1)c1ncnc2sccc12	4.9	10.7%	-1.1	-0.9%
CCOC(=O)C(C)Sc1nc2c(c(-c3cccs3)c1C#N)CCC2 (stereo unspecified)	12.6	?	-0.7	10.4µM*
Cc1cc(C)c(S(=O)(=O)N2CCCCC2)c(C)c1N(C)S(=O)(=O)c1ccc(Cl)cc1	-1.4	9.28µM*	-0.4	?
O=C(Nc1cccc(Cl)c1)c1ccccc1	nt	24.0%	nt	85.2%
COc1ccc(N2CC(=O)N(c3ccccc3)C2=S)cc1	32.1	20.9%	27.0*	?
Cc1ccccc1C(=O)N1CCN(c2ccc(NC(=O)c3ccco3)cc2)CC1	-6.8	-22.4%	7.8	15.0%
SMILES	Shiga toxin inh	Pf growth 48h	Cycloheximide cs	Pf growth 96h
O=C1CCCC2=C1C(c1ccncc1)Nc1ccccc1N2 (stereo unspecified)	-2.4	nt	0.8	10.4µM*
COc1ccc(-c2cc(=O)oc3cc(OCC(C)=O)ccc23)cc1	2.7	-1.9%	-1.9	9.4%
Cc1noc(C)c1C(=O)OCC(=O)Nc1ccc(S(N)(=O)=O)cc1	nt	-3.5%	nt	-14.8%
O=C(O)C(Cc1ccc(O)cc1)N1C(=O)c2ccccc2C1=O (stereo unspecified)	-5.8	nt	-4.0	10.3%
CCOC(=O)c1c(N)sc(C(=O)OC)c1C	39.6	41.7%	17.0	50.0%
CN(C)NC(=S)NC(=O)C12CC3CC(CC(C3)C1)C2	1.7	?	-0.6	?
CCN(CC)S(=O)(=O)c1ccc(N2CCN(c3cccc(OC)c3)CC2)c([N+](=O)[O-])c1	-4.1	?	-2.4	9.28µM*
CCOC(=O)C1=C(C)NC2=C(C(=O)C(C(=O)OCC)C(c3ccccc3OC)C2)C1c1ccccn1 (stereo unspecified)	-10.9	4.15µM*	-0.6	3.7µM*
CCOC(=O)c1sc(NC(=O)c2ccc(=O)[nH]c2)nc1C	2.6	20.7%	-3.0	-0.1%
COc1ccc(C(=O)N/C(=C\c2cn(C)c3ccccc23)C(=O)NCCN2CCOCC2)cc1OC	-1.3	11.1%	-3.0	27.5%
